± gives the standard deviation of the averaged measurements.
Tested on: E. coli TESEC Mtb Alr
Test: growth (OD600 after 10 h); higher = more growth (less inhibition)
Settings: compound 0.1 mM
Description: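 TESEC Mtb Alr E. coli, or the Alr+ wild-type control, in 384-well plates with Prestwick library compounds at 0.1 mM and 1% DMSO, across arabinose induction levels of 1E3 to 1E7 nM. Growth is read as OD600 after 10 h at 37 °C in triplicate biological replicates.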

[1] = arabinose 1000 nM, raw OD600 reference: median of DMSO wells 0.294, cell-free background 0.041
[2] = arabinose 10000 nM, raw OD600 reference: median of DMSO wells 0.264, cell-free background 0.041
[3] = arabinose 100000 nM, raw OD600 reference: median of DMSO wells 0.201, cell-free background 0.041
[4] = arabinose 1000000 nM, raw OD600 reference: median of DMSO wells 0.193, cell-free background 0.041
[5] = arabinose 10000000 nM, raw OD600 reference: median of DMSO wells 0.146, cell-free background 0.041

What does the source list for CCOc1cc(CC(=O)N[C@@H](CC(C)C)c2ccccc2N2CCCCC2)ccc1C(=O)O [Repaglinide]?
growth [1]: 0.199 ± 0.0075; growth [2]: 0.26 ± 0.024; growth [3]: 0.175 ± 0.0084; growth [4]: 0.174 ± 0.0073; growth [5]: 0.155 ± 0.01

How did the growth [1] turn out when CC(=O)OCC(=O)[C@@]12OC3(CCCC3)O[C@@H]1C[C@H]1[C@@H]3CCC4=CC(=O)C=C[C@]4(C)[C@@]3(F)[C@@H](O)C[C@@]12C [Amcinonide] was run?
Its growth is 0.287 ± 0.066.

And the growth [2]?
Its growth is 0.272 ± 0.011.

What about the growth [3] of the same compound?
The growth was 0.241 ± 0.059.

What about the growth [4] of the same compound?
The growth was 0.242 ± 0.07.

And the growth [5]?
The growth was 0.172 ± 0.011.

Which results are given for CNC[C@H](O)[C@@H](O)[C@H](O)[C@H](O)CO [Meglumine]?
growth [1]: 0.306 ± 0.016; growth [2]: 0.254 ± 0.0031; growth [3]: 0.212 ± 0.025; growth [4]: 0.188 ± 0.0027; growth [5]: 0.136 ± 0.0042

Which results are given for CN1CCN(CCCN2c3ccccc3Sc3ccc(Cl)cc32)CC1 [Prochlorperazine dimaleate]?
growth [1]: 0.041 ± 0.00045; growth [2]: 0.03943 ± 0.00025; growth [3]: 0.0418 ± 0.00082; growth [4]: 0.0404 ± 0.0023; growth [5]: 0.0433 ± 0.00072

Which results are given for Cc1nc2n(c(=O)c1CCN1CCC(c3noc4cc(F)ccc34)CC1)CCCC2 [Risperidone]?
growth [1]: 0.305 ± 0.007; growth [2]: 0.269 ± 0.014; growth [3]: 0.175 ± 0.016; growth [4]: 0.18 ± 0.0097; growth [5]: 0.146 ± 0.0055

C[C@@H](O)[C@H]1C(=O)N2C(C(=O)O)=C(SCCNC=N)C[C@H]12 [Imipenem] was tested. Which growth [1] did it give?
Its growth is 0.282 ± 0.0094.

And the growth [2]?
The growth was 0.269 ± 0.0053.

What about the growth [3] of the same compound?
The growth was 0.202 ± 0.035.

What about the growth [4] of the same compound?
Its growth is 0.174 ± 0.0056.

What about the growth [5] of the same compound?
The growth was 0.136 ± 0.0047.

With CC(C)NNC(=O)c1ccncc1 [Iproniazide phosphate] as the compound, how does the growth [1] read?
Its growth is 0.276 ± 0.0095.

And the growth [2]?
The growth was 0.27 ± 0.0057.

What about the growth [3] of the same compound?
The growth was 0.219 ± 0.033.

And the growth [4]?
Its growth is 0.188 ± 0.007.

And the growth [5]?
Its growth is 0.153 ± 0.0052.

Which results are given for CCCCOC(=O)c1ccc(O)cc1 [Butylparaben]?
growth [1]: 0.148 ± 0.0023; growth [2]: 0.213 ± 0.0083; growth [3]: 0.157 ± 0.0026; growth [4]: 0.131 ± 0.0015; growth [5]: 0.15 ± 0.0048

From the supplement of paper PMC9262897, “Low-cost anti-mycobacterial drug discovery using engineered E. coli” (Nature Communications, 2022)
